# Measurements from paper PMC7862700, “An all-to-all approach to the identification of sequence-specific readers for epigenetic DNA modifications on cytosine”.
# How the values were obtained:
# Test in all cases: DAPPL (digital affinity profiling via proximity ligation, sequencing); 10 mM Tris-HCl pH 7.5, 50 mM NaCl, 1 mM DTT, 4% glycerol, room temperature, 30 min; GST-TFs on glutathione beads, 16-mer random dsDNA library, 0.1% formaldehyde crosslink after washing; high values mean tight binding
# FLI1 = biological target: T1, FLI1 (Homo sapiens, UniProt Q01543 1-452); details: protein: recombinant; tags: N-terminal GST; dsDNA, one strand shown
# T1 sequence: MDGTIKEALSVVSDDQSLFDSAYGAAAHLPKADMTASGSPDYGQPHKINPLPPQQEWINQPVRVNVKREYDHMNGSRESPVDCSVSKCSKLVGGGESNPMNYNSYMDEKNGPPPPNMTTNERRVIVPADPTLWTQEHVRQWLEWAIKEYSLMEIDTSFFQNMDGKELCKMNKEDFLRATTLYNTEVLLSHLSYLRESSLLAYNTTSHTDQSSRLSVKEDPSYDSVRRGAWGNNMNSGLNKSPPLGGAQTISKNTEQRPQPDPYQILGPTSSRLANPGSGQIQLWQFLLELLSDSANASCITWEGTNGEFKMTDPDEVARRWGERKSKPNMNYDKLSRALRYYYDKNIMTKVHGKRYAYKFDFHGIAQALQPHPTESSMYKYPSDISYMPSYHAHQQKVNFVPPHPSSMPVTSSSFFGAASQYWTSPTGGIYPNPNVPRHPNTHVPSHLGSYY
# Procedure, shortened: (§1)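 Sequencing on an Illumina NextSeq500 followed washing, crosslinking with 0.1% formaldehyde, proximity ligation (BsaI/T4 ligase, 1 h, 37 °C) and PCR amplification of pools that had been incubated for 30 min at room temperature with 200 nmole of a random double-stranded 16-mer DNA library in Tris/NaCl/DTT/glycerol buffer. Each pool held DNA-barcoded human transcription factors, expressed in yeast as GST fusions and captured on glutathione beads, plus a tag-only sample. Binding signal is a hexamer's read frequency for a factor divided by its frequency in the tag-only sample.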
# ELK1 = biological target: T2, ELK1 (Homo sapiens, UniProt P19419 1-428); details: protein: recombinant; tags: N-terminal GST; dsDNA, one strand shown
# T2 sequence: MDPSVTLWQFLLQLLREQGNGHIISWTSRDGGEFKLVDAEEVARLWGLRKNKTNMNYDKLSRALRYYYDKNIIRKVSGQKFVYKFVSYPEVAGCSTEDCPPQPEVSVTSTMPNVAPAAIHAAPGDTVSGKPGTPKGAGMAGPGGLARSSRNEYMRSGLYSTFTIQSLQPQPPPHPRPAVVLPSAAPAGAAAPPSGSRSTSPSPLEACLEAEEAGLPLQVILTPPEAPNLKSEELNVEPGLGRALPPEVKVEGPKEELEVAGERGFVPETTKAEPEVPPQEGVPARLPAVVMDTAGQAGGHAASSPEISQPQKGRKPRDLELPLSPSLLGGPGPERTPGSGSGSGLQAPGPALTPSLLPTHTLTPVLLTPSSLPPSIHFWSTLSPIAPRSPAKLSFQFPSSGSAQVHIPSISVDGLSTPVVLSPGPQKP
# Procedure, shortened: as §1
# GABPA = biological target: T3, GABPA (Homo sapiens, UniProt Q06546 1-454); details: protein: recombinant; tags: N-terminal GST; dsDNA, one strand shown
# T3 sequence: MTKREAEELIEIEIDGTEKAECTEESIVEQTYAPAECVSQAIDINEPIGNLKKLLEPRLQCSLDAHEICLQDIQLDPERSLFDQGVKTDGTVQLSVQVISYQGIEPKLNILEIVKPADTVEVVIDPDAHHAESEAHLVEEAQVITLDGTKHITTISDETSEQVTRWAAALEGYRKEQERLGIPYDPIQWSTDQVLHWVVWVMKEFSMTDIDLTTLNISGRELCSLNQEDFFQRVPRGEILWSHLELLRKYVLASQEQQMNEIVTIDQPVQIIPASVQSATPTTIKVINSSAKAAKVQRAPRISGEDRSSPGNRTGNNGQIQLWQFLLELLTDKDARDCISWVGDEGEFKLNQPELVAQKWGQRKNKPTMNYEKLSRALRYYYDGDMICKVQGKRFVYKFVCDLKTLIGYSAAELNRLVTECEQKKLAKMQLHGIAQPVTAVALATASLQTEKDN
# Procedure, shortened: as §1
# ERG = biological target: T4, ERG (Homo sapiens, UniProt P11308 1-479); details: protein: recombinant; tags: N-terminal GST; dsDNA, one strand shown
# T4 sequence: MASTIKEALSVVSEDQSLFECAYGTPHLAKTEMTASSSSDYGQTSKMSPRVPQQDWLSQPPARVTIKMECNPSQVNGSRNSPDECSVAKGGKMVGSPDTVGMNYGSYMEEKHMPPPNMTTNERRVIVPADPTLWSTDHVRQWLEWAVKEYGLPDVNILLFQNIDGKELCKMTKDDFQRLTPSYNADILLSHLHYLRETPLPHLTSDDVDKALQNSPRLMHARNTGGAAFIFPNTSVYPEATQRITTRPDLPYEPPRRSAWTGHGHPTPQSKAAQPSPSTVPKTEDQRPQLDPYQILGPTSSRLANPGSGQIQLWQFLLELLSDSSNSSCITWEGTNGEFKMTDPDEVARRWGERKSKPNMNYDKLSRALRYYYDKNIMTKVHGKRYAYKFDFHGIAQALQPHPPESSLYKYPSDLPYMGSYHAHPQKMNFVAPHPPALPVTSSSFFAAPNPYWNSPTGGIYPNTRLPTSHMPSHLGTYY
# Procedure, shortened: as §1
# ELF1 = ELF1 (Homo sapiens, UniProt P32519 1-619); details: protein: recombinant; tags: N-terminal GST; dsDNA, one strand shown
# Sequence of ELF1 (P32519 whole entry): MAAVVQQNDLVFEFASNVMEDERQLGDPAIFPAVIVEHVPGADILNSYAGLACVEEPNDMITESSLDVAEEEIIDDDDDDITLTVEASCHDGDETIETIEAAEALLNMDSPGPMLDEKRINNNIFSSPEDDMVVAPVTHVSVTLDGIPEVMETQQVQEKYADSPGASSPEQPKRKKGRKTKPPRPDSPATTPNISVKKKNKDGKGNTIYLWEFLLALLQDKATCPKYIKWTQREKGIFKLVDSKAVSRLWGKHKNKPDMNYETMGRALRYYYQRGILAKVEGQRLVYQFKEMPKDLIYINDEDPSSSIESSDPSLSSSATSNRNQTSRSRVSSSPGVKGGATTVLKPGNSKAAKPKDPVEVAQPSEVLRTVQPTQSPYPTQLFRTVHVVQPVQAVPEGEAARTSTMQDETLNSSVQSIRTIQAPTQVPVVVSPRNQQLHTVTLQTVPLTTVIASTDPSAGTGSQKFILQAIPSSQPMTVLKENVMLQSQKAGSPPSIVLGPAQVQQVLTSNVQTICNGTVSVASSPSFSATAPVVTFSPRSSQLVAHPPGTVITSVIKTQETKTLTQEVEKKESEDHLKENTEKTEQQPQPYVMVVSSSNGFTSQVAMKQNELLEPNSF
# Procedure, shortened: as §1
# SPI1 = SPI1 (Homo sapiens, UniProt P17947 1-270); details: protein: recombinant; tags: N-terminal GST; dsDNA, one strand shown
# Procedure, shortened: as §1
# SPIB = SPIB (Homo sapiens, UniProt Q01892 1-262); details: protein: recombinant; tags: N-terminal GST; dsDNA, one strand shown
# Sequence of SPIB (Q01892 whole entry): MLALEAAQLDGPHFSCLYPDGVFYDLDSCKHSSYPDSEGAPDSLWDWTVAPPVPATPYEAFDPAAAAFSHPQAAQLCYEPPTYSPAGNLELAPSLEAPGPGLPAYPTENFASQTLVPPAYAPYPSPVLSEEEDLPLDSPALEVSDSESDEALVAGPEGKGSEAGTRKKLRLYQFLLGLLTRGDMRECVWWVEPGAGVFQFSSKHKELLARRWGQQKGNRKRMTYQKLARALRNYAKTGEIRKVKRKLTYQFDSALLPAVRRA
# Procedure, shortened: as §1
# HSF1 = HSF1 (Homo sapiens, UniProt Q00613 1-529); details: protein: recombinant; tags: N-terminal GST; chain copies: 3; dsDNA, one strand shown
# Sequence of HSF1 (Q00613 whole entry): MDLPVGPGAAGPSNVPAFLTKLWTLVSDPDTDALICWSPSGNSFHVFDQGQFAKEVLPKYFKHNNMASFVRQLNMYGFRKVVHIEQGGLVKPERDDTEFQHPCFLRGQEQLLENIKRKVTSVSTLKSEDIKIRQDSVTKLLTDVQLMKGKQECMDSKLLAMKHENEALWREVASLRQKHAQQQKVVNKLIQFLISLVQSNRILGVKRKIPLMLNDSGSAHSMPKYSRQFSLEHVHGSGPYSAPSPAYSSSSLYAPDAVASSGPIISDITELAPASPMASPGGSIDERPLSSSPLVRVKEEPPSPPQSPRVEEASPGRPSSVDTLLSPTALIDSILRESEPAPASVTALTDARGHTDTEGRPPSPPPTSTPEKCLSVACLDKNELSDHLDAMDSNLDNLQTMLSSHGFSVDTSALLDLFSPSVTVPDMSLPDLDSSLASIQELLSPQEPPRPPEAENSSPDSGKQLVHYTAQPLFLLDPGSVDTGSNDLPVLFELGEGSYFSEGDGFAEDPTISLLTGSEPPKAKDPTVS
# Procedure, shortened: as §1
# ELF4 = ELF4 (Homo sapiens, UniProt Q99607 1-663); details: protein: recombinant; tags: N-terminal GST; dsDNA, one strand shown
# Sequence of ELF4 (Q99607 whole entry): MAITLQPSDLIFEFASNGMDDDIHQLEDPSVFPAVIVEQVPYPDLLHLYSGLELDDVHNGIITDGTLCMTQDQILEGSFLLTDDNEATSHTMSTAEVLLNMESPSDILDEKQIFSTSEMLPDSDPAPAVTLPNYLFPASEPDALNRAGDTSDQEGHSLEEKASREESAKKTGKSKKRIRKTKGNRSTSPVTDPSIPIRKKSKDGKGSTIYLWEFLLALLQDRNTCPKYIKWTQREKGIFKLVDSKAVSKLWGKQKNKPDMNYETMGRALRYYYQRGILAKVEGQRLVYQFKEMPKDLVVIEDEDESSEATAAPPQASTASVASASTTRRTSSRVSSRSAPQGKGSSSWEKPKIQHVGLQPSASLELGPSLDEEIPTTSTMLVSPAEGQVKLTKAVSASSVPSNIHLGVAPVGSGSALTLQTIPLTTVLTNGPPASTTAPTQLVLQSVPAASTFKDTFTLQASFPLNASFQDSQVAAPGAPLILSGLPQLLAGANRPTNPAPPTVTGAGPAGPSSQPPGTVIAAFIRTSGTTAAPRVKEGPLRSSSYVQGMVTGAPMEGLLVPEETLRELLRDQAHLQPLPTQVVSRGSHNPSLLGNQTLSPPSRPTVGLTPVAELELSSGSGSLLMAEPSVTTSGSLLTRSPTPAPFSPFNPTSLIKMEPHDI
# Procedure, shortened: as §1
# ETV2 = biological target: T5, ETV2 (Homo sapiens, UniProt O00321 1-342); details: protein: recombinant; tags: N-terminal GST; dsDNA, one strand shown
# T5 sequence: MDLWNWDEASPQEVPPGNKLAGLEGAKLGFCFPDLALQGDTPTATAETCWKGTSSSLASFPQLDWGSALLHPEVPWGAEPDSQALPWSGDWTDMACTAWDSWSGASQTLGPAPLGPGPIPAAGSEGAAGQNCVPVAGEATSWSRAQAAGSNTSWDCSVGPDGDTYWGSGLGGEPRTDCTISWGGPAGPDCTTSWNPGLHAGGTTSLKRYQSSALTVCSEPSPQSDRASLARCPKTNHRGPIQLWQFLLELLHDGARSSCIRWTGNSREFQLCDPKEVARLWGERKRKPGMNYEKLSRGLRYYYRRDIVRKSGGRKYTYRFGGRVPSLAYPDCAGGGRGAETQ
# Procedure, shortened: as §1
sequence,measurement,setting,value
TCAGAT,binding signal,FLI1,"1.01 fold enrichment (6-mer frequency, TF over GST control)"
same,binding signal,ELK1,"1.05 fold enrichment (6-mer frequency, TF over GST control)"
same,binding signal,GABPA,"1.03 fold enrichment (6-mer frequency, TF over GST control)"
same,binding signal,ERG,"1.06 fold enrichment (6-mer frequency, TF over GST control)"
same,binding signal,ELF1,"1.04 fold enrichment (6-mer frequency, TF over GST control)"
same,binding signal,SPI1,"1.08 fold enrichment (6-mer frequency, TF over GST control)"
same,binding signal,SPIB,"1.02 fold enrichment (6-mer frequency, TF over GST control)"
same,binding signal,HSF1,"1.21 fold enrichment (6-mer frequency, TF over GST control)"
same,binding signal,ELF4,"1.02 fold enrichment (6-mer frequency, TF over GST control)"
same,binding signal,ETV2,"1.08 fold enrichment (6-mer frequency, TF over GST control)"
